The inhibition is the change of the read-out against control, counted positive when it falls.

Experimental findings from ChEMBL document CHEMBL1961873, “Compounds: GSK PKIS; Assays: Nanosyn kinase panel” (2012) are described below.

Experiment [1] concerns the target T1, 3-phosphoinositide-dependent protein kinase 1 (Homo sapiens) (UniProt O15530).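 Also: values are mean inhibition of PDK1.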
T1 sequence (whole entry): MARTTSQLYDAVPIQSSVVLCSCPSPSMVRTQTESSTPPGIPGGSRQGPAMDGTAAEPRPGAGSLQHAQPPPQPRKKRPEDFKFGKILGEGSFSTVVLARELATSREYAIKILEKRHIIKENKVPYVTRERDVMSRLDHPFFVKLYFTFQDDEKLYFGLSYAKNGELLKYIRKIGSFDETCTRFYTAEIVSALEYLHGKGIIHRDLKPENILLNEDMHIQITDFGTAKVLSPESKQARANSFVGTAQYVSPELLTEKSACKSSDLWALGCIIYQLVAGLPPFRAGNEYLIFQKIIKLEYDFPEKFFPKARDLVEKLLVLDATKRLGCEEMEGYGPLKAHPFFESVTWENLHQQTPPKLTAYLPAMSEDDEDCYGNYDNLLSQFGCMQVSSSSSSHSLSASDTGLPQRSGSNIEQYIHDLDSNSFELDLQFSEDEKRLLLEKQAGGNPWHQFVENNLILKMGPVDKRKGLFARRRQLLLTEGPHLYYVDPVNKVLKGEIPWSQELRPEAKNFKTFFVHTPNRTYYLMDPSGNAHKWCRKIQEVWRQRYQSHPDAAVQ
Particulars: at 0.1 µM.

In experiment [2] the target is cAMP-dependent protein kinase catalytic subunit alpha (Homo sapiens) (UniProt P17612). Particulars: at 0.1 µM.
The target is the same in experiment [3]. To be noted: at 1 µM.
Experiment [4] concerns the target Protein kinase C alpha type (Homo sapiens) (UniProt P17252). To be noted: at 0.1 µM.
For experiment [5] the target is unchanged. Particulars: at 1 µM.
The target of experiment [6] is Protein kinase C beta type (Homo sapiens) (UniProt P05771). To be noted: at 0.1 µM.
Protein kinase C beta type (Homo sapiens), sequence (P05771 2-671 limits assumed): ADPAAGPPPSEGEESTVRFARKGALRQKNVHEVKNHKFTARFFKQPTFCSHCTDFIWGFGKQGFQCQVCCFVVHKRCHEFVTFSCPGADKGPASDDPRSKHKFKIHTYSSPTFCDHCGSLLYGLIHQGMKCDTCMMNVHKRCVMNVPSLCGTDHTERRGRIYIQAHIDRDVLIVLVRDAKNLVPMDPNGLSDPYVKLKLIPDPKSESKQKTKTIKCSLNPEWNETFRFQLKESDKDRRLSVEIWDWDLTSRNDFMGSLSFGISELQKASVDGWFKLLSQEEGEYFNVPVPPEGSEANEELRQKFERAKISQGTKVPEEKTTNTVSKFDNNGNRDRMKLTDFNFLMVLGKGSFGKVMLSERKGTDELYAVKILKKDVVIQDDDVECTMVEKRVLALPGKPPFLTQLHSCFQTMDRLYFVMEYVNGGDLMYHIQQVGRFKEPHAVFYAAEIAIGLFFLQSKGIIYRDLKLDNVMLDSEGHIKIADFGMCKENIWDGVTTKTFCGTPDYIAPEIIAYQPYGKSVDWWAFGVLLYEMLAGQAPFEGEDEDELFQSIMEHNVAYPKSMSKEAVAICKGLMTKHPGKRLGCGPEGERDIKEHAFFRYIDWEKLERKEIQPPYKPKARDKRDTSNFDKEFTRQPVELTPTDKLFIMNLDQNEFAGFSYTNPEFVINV
The target is the same in experiment [7]. To be noted: at 1 µM.
Experiment [8] concerns the target Protein kinase C eta type (Homo sapiens) (UniProt P24723). To be noted: at 0.1 µM.
The target is the same in experiment [9]. To be noted: at 1 µM.
Experiment [10] deals with Protein kinase C gamma type (Homo sapiens) (UniProt P05129). To be noted: at 0.1 µM.
Experiment [11] shares this target. To be noted: at 1 µM.
Experiment [12] has as its target T2, Protein kinase C iota type (Homo sapiens) (UniProt P41743).
T2 sequence (whole entry): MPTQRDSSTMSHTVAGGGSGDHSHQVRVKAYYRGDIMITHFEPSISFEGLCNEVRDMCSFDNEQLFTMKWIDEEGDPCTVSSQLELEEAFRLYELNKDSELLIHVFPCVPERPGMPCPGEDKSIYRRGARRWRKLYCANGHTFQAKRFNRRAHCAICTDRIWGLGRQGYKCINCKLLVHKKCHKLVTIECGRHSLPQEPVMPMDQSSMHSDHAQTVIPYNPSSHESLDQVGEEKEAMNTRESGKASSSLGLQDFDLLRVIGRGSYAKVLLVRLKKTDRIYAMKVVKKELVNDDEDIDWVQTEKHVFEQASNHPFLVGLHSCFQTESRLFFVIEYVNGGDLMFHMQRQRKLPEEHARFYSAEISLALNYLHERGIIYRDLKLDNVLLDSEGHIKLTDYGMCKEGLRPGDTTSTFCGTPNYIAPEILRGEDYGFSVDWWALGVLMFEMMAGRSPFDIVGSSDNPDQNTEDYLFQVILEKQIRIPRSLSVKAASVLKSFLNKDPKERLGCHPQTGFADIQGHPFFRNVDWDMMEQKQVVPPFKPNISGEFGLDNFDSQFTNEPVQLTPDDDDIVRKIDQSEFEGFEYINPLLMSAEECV
To be noted: at 0.1 µM.

Experiment [13] deals with T2, Protein kinase C iota type (Homo sapiens). Particulars: at 1 µM.
Experiment [14] has as its target Protein kinase C theta type (Homo sapiens) (UniProt Q04759). Particulars: at 0.1 µM.
The target is the same in experiment [15]. To be noted: at 1 µM.
Experiment [16] deals with Protein kinase C beta type (Homo sapiens) (UniProt P05771). To be noted: at 0.1 µM. The source holds these as a separate data set.
The target is the same in experiment [17]. Particulars: at 1 µM. This is another data set of the same source.
For experiment [18], the target named is T3, Serine/threonine-protein kinase D1 (Homo sapiens) (UniProt Q15139).
T3 sequence (whole entry): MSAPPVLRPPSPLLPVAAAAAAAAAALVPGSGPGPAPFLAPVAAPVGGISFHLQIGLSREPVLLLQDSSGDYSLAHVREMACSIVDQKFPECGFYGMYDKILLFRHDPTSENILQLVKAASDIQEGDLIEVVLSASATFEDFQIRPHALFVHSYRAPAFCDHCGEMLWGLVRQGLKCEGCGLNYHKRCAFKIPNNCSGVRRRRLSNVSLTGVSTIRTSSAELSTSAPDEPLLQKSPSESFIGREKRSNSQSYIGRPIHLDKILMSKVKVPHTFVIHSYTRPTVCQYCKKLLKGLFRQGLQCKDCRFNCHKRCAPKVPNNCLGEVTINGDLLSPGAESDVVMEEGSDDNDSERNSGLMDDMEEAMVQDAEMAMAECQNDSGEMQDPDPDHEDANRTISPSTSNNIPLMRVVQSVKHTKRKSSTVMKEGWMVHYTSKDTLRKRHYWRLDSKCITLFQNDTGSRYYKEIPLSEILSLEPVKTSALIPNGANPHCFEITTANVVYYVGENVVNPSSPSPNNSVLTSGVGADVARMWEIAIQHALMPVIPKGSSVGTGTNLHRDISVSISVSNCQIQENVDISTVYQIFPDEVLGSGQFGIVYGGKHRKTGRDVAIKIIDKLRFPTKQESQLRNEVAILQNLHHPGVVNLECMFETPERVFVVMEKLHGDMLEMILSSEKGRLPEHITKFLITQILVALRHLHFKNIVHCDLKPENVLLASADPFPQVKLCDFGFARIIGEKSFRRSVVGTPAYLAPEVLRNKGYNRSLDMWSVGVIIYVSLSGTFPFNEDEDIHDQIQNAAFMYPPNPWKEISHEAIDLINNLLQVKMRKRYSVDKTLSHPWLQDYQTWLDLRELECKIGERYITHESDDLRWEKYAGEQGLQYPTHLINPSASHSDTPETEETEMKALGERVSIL
Particulars: at 0.1 µM.

For experiment [19], the target named is T3, Serine/threonine-protein kinase D1 (Homo sapiens). To be noted: at 1 µM.
The target in experiment [20] is T4, Serine/threonine-protein kinase D2 (Homo sapiens) (UniProt Q9BZL6).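 Also: reported percent inhibition values are means, part of the GSK PKIS kinase panel screen.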
T4 sequence (whole entry): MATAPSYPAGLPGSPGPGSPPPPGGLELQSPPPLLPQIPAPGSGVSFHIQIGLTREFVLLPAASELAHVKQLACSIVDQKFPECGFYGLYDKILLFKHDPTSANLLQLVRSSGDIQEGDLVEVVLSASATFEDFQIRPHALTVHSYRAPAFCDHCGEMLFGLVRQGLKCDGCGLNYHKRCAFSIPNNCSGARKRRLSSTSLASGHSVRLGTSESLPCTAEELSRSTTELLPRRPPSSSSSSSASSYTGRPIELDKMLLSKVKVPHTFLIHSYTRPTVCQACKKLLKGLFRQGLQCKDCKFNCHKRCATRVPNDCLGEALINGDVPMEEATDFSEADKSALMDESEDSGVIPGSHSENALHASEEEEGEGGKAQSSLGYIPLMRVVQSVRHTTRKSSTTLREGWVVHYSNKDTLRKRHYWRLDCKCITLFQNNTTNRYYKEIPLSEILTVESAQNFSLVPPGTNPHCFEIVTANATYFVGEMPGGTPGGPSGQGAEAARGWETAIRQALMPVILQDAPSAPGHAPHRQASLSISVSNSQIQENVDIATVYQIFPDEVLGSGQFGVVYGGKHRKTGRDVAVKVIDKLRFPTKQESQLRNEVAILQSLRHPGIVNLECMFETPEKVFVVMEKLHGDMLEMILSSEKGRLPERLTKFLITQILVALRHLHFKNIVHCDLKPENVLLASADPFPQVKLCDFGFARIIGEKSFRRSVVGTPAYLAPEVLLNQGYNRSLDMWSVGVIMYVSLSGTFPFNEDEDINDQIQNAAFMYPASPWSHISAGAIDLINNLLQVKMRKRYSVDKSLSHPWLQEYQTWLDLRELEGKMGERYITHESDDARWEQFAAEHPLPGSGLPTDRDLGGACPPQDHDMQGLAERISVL
To be noted: at 0.1 µM.

Protein kinase C eta type (Homo sapiens), sequence (P24723 whole entry): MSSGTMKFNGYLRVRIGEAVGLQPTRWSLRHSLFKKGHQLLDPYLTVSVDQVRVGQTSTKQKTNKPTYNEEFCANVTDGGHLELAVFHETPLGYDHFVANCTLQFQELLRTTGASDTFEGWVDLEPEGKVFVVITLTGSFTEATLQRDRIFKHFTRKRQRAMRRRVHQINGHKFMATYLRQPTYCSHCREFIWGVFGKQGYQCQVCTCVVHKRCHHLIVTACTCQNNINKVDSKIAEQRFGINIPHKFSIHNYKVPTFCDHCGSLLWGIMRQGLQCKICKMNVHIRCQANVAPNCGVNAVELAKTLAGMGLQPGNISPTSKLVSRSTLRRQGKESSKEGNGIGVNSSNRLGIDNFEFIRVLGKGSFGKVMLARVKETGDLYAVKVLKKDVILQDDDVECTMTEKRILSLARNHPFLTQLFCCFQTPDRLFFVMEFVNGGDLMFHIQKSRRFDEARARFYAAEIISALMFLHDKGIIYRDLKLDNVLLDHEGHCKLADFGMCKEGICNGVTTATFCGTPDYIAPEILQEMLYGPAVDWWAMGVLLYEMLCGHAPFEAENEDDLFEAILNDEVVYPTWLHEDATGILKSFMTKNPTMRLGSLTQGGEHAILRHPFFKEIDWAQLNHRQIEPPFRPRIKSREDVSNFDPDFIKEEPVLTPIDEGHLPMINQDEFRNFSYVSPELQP
Protein kinase C theta type (Homo sapiens), sequence (Q04759 whole entry, looked up): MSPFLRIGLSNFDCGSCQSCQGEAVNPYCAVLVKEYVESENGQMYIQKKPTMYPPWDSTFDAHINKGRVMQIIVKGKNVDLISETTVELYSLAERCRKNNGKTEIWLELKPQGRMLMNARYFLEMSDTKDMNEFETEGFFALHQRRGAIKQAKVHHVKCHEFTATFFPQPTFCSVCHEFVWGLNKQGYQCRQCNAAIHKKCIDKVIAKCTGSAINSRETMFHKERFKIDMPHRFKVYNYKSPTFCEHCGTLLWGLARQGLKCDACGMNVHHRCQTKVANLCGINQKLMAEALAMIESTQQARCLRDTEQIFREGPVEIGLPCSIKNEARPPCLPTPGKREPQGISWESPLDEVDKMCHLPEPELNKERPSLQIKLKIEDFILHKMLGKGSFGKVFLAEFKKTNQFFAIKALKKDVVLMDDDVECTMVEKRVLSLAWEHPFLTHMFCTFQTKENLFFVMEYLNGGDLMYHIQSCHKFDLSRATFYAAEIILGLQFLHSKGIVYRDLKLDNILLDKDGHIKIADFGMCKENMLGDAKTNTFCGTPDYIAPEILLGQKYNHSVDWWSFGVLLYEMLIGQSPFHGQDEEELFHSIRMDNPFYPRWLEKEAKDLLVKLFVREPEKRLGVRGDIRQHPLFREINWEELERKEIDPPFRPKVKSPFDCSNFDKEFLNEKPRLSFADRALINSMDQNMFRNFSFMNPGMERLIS

With `COC(=O)c1ccc2c(c1)C(=Cc1cc(Br)c(O)c(Br)c1)C(=O)N2`, the inhibition is -0.14% in experiment [1]; 1.68% in experiment [2]; 0.85% in [3]; 0.87% in [4]; 2.31% in experiment [5]; -0.23% in experiment [6]. Besides, the inhibition is -0.51% in experiment [7]; 2.26% in experiment [8]; 3.91% in [9]; 1.07% in experiment [10]; 0.79% in experiment [11]; 1.17% in experiment [12]. Also, the inhibition in [13] is 0.96%; in [14], 1.25%; in experiment [15], 1.86%; in [16] it was 1.12%; in experiment [17] it was 1.9%; in [18], 5.07%. In addition, the inhibition is 7.26% in experiment [19] and 4.47% in experiment [20].

As for `Cc1cc(Cl)cc2c1NC(=O)C2=NNc1ccc(S(N)(=O)=O)cc1`, the inhibition in experiment [1] was 0.95%; in experiment [2], 1.21%; in experiment [3] it was 1.37%; in experiment [4], 0.07%; in [5] it was -0.61%; in experiment [6], 0.78%. For the same molecule, the inhibition in experiment [7] is 2.56%; in experiment [8], -0.95%; in [9], 2.95%; in [10], 0.4%; in [11], 1.99%; in experiment [12] it was 0.57%. In addition, the inhibition in [13] came out at 0.13%; in experiment [14], 1.67%; in experiment [15], 3.19%; in [16], 0.04%; in experiment [17], 1.07%; in [18], 2.49%. Moreover, the results for the inhibition in experiment [19] and in experiment [20] were 2.15% and 2.28%, respectively.

Take `O=C(Nc1ccc(Oc2ccc3[nH]c(NC(=O)c4ccco4)nc3c2)cc1)Nc1cc(C(F)(F)F)ccc1F`: the inhibition in experiment [1] is 2.37%; in [2] it was -0.33%; in experiment [3] it was 0.09%; in [4] it was -3.29%; in [5], -2.22%; in [6], -0.09%. Also, the inhibition in experiment [7] was -1.32%; in experiment [8], 1.15%; in experiment [9] it was -0.71%; in [10] it was 2.16%; in experiment [11], 2.22%; in experiment [12], 0.86%. The inhibition was -0.83% in experiment [13]; -0.73% in [14]; 1.78% in experiment [15]; 0.05% in [16]; 1.61% in experiment [17]; -3.35% in [18]. Besides, the inhibition in experiment [19] is -2.46%; in experiment [20], -3.46%.

Turning to `COc1cc2ncnc(Nc3ccc4c(cnn4Cc4ccccc4)c3)c2cc1OC`, the inhibition was 0.98% in experiment [1]; 0.6% in experiment [2]; -0.11% in experiment [3]; 0.53% in experiment [4]; 0.88% in experiment [5]; 0.81% in experiment [6]. The inhibition in experiment [7] was -2.42%; in [8], 5.6%; in [9], 3.69%; in experiment [10], 2.66%; in [11] it was 2.04%; in experiment [12] it was 0.72%. Besides, the inhibition is 0.48% in [13]; 0.78% in experiment [14]; 0.99% in experiment [15]; 0.94% in experiment [16]; 0.88% in experiment [17]; 2.89% in experiment [18]. Moreover, the figures for the inhibition in experiment [19] and in experiment [20] were 5.2% and 2.96%, respectively.

For `ON=C1CCc2cc(-c3nc(C4CCNCC4)[nH]c3-c3ccncc3)ccc21`, the inhibition in experiment [1] is -0.07%; in experiment [2], 1.54%; in [3], 18.8%; in [4] it was 1.13%; in [5], 2.47%; in [6], -0.12%. Moreover, the inhibition in [7] is 11.1%; in experiment [8], -0.55%; in experiment [9] it was 2.63%; in [10], -1.91%; in [11] it was -1.84%; in experiment [12], -0.01%. Besides, the inhibition in [13] was 4.71%; in [14], -0.55%; in experiment [15], 1.23%; in experiment [16], 0.45%; in [17] it was 7.96%; in experiment [18], 0.36%. For the same molecule, the figures for the inhibition in experiment [19] and in experiment [20] were 5.6% and 1.54%, respectively.

For `COc1cc(/C=N/Nc2ncnc3c2cnn3C(C)C)ccc1O`, the inhibition in experiment [1] was determined as 5.59%; in [2] it was 1.05%; in experiment [3], 3.87%; in experiment [4], 0.6%; in [5], 2.74%; in experiment [6], 0.72%. Moreover, the inhibition is 3.01% in experiment [7]; 0.82% in experiment [8]; 3.21% in [9]; -1.82% in experiment [10]; 5.96% in experiment [11]; 1.94% in experiment [12]. The inhibition in experiment [13] was 1.52%; in experiment [14], 1.33%; in experiment [15], 4.03%; in experiment [16], 1.47%; in experiment [17], 4.67%; in experiment [18], 1.79%. Further, the inhibition turned out to be 1.16% in [19] and 1.45% in [20].

`CN(c1ccc(NC(=O)Nc2ccc(OC(F)(F)F)cc2)cc1)c1ccnc(Nc2cccc(S(N)(=O)=O)c2)n1`: the inhibition in experiment [1] turned out to be 0.37%; in [2] it was 1.4%; in experiment [3], 2.04%; in [4], 0.02%; in experiment [5] it was 0.85%; in experiment [6], 0.45%. The inhibition is 0.52% in experiment [7]; 0.81% in experiment [8]; -0.51% in experiment [9]; 2.48% in experiment [10]; 2.99% in experiment [11]; 0.52% in [12]. In addition, the inhibition is -0.73% in experiment [13]; 0.61% in experiment [14]; 0.96% in [15]; -0.08% in [16]; 0.69% in [17]; 2.95% in experiment [18]. Further, the inhibition in experiment [19] is 4.48%; in [20], 3.68%.
